Source: the supplement of paper PMC10849652
About 8,800 targets were measured; listed, in parts, are those with a hit and a random draw of the rest. About 0.5% of all pairs of compound and target were hits. Values without a mark were called inactive.

Experiments:
Assay in all cases: log2 fold change, soluble protein after heating vs DMSO (PISA); higher = thermal stabilisation; K562 lysate, 10 uM; active = over 0.2 and 3.5 SD of the protein, either way, in both replicates (recomputed)
alvocidib = compound: CN1CC[C@H](c2c(O)cc(O)c3c(=O)cc(-c4ccccc4Cl)oc23)[C@H](O)C1 [alvocidib]
In short: (§1)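 Following dounce homogenisation of K562 pellets in PBS pH 7.4 with 1 mM MgCl2, crude extract at 1 mg/mL protein was incubated for 30 min with 10 μM compound. Aliquots were then heated for 3 min over 48°C-58°C and pooled, NP-40 was added to 0.5% at 4°C, and soluble protein was recovered as the supernatant at 21,000xg for 90 min. Channel-sum-equalised TMTpro 16plex LC-MS/MS quantified this protein. Each value, from duplicates, is a log-two fold change in thermal stability relative to solvent controls.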

Tubastatin A = compound: CN1CCc2c(c3ccccc3n2Cc2ccc(C(=O)NO)cc2)C1 [Tubastatin A]
In short: as §1

[1] = compound: CNC(=O)C1=CC=CC=C1NC2=NC(=NC=C2Cl)NC3=C(C=C(C=C3)N4CCOCC4)OC
In short: as §1

defactinib = compound: CNC(=O)c1ccc(Nc2ncc(C(F)(F)F)c(NCc3nccnc3N(C)S(C)(=O)=O)n2)cc1 [defactinib]
In short: as §1

[2] = compound: CNc1nc(-c2ccc3c(N)n[nH]c3c2)cc(N2C[C@@H](C(=O)NC3CCCCC3)CC[C@H]2C)n1
In short: as §1

encorafenib = compound: COC(=O)N[C@@H](C)CNc1nccc(-c2cn(C(C)C)nc2-c2cc(Cl)cc(NS(C)(=O)=O)c2F)n1 [encorafenib]
In short: as §1

[3] = compound: COC(=O)[C@H](CCSC)NC(=O)C1=C(C=C(C=C1)NC[C@H](CS)N)C2=CC=CC=C2
In short: as §1

alisertib = compound: COc1cc(Nc2ncc3c(n2)-c2ccc(Cl)cc2C(c2c(F)cccc2OC)=NC3)ccc1C(=O)O [alisertib]
In short: as §1

[4] = compound: COc1cc2nc(-c3cc(F)ccc3O)nc(N[C@@H]3CNC[C@H]3C(C)(C)O)c2cc1OC
In short: as §1

gefitinib = compound: COc1cc2ncnc(Nc3ccc(F)c(Cl)c3)c2cc1OCCCN1CCOCC1 [gefitinib]
In short: as §1

lapatinib = compound: CS(=O)(=O)CCNCc1ccc(-c2ccc3ncnc(Nc4ccc(OCc5cccc(F)c5)c(Cl)c4)c3c2)o1 [lapatinib]
In short: as §1

pictilisib = compound: CS(=O)(=O)N1CCN(Cc2cc3nc(-c4cccc5[nH]ncc45)nc(N4CCOCC4)c3s2)CC1 [pictilisib]
In short: as §1

crizotinib = compound: C[C@@H](Oc1cc(-c2cnn(C3CCNCC3)c2)cnc1N)c1c(Cl)ccc(F)c1Cl [crizotinib]
In short: as §1

[5] = compound: C[C@H](C1=CC=C(C=C1)C(=O)NC2=C3C=CNC3=NC=C2)N
In short: as §1

duvelisib = compound: C[C@H](Nc1ncnc2nc[nH]c12)c1cc2cccc(Cl)c2c(=O)n1-c1ccccc1 [duvelisib]
In short: as §1

gandotinib = compound: Cc1cc(Nc2cc(CN3CCOCC3)c3nc(C)c(Cc4ccc(Cl)cc4F)n3n2)n[nH]1 [gandotinib]
In short: as §1

tozasertib = compound: Cc1cc(Nc2cc(N3CCN(C)CC3)nc(Sc3ccc(NC(=O)C4CC4)cc3)n2)n[nH]1 [tozasertib]
In short: as §1

doramapimod = compound: Cc1ccc(-n2nc(C(C)(C)C)cc2NC(=O)Nc2ccc(OCCN3CCOCC3)c3ccccc23)cc1 [doramapimod]
In short: as §1

bafetinib = compound: Cc1ccc(NC(=O)c2ccc(CN3CC[C@H](N(C)C)C3)c(C(F)(F)F)c2)cc1Nc1nccc(-c2cncnc2)n1 [bafetinib]
In short: as §1

[6] = compound: Cc1cccc(CC(=O)N2CCc3c2ccc(-c2cn(C)c4ncnc(N)c24)c3F)n1
In short: as §1

Chain of UniProt Q9BQI3 (Q9BQI3 whole entry, looked up): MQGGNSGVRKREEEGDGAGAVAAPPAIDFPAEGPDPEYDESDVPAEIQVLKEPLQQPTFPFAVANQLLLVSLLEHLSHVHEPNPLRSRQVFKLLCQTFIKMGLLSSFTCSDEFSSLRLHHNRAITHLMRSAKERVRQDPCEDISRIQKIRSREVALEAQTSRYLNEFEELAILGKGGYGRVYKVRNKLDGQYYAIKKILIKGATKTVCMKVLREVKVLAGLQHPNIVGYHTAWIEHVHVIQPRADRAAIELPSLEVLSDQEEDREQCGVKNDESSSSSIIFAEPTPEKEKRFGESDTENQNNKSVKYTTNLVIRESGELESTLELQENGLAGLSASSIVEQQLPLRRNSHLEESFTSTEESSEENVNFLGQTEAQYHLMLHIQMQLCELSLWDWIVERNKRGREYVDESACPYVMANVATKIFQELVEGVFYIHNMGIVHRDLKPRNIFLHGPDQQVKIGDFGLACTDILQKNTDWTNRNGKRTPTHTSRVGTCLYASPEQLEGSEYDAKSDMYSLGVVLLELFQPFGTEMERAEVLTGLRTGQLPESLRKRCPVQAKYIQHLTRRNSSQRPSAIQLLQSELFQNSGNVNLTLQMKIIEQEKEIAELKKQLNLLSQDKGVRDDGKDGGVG
Chain of UniProt Q92616 (Q92616 whole entry, looked up): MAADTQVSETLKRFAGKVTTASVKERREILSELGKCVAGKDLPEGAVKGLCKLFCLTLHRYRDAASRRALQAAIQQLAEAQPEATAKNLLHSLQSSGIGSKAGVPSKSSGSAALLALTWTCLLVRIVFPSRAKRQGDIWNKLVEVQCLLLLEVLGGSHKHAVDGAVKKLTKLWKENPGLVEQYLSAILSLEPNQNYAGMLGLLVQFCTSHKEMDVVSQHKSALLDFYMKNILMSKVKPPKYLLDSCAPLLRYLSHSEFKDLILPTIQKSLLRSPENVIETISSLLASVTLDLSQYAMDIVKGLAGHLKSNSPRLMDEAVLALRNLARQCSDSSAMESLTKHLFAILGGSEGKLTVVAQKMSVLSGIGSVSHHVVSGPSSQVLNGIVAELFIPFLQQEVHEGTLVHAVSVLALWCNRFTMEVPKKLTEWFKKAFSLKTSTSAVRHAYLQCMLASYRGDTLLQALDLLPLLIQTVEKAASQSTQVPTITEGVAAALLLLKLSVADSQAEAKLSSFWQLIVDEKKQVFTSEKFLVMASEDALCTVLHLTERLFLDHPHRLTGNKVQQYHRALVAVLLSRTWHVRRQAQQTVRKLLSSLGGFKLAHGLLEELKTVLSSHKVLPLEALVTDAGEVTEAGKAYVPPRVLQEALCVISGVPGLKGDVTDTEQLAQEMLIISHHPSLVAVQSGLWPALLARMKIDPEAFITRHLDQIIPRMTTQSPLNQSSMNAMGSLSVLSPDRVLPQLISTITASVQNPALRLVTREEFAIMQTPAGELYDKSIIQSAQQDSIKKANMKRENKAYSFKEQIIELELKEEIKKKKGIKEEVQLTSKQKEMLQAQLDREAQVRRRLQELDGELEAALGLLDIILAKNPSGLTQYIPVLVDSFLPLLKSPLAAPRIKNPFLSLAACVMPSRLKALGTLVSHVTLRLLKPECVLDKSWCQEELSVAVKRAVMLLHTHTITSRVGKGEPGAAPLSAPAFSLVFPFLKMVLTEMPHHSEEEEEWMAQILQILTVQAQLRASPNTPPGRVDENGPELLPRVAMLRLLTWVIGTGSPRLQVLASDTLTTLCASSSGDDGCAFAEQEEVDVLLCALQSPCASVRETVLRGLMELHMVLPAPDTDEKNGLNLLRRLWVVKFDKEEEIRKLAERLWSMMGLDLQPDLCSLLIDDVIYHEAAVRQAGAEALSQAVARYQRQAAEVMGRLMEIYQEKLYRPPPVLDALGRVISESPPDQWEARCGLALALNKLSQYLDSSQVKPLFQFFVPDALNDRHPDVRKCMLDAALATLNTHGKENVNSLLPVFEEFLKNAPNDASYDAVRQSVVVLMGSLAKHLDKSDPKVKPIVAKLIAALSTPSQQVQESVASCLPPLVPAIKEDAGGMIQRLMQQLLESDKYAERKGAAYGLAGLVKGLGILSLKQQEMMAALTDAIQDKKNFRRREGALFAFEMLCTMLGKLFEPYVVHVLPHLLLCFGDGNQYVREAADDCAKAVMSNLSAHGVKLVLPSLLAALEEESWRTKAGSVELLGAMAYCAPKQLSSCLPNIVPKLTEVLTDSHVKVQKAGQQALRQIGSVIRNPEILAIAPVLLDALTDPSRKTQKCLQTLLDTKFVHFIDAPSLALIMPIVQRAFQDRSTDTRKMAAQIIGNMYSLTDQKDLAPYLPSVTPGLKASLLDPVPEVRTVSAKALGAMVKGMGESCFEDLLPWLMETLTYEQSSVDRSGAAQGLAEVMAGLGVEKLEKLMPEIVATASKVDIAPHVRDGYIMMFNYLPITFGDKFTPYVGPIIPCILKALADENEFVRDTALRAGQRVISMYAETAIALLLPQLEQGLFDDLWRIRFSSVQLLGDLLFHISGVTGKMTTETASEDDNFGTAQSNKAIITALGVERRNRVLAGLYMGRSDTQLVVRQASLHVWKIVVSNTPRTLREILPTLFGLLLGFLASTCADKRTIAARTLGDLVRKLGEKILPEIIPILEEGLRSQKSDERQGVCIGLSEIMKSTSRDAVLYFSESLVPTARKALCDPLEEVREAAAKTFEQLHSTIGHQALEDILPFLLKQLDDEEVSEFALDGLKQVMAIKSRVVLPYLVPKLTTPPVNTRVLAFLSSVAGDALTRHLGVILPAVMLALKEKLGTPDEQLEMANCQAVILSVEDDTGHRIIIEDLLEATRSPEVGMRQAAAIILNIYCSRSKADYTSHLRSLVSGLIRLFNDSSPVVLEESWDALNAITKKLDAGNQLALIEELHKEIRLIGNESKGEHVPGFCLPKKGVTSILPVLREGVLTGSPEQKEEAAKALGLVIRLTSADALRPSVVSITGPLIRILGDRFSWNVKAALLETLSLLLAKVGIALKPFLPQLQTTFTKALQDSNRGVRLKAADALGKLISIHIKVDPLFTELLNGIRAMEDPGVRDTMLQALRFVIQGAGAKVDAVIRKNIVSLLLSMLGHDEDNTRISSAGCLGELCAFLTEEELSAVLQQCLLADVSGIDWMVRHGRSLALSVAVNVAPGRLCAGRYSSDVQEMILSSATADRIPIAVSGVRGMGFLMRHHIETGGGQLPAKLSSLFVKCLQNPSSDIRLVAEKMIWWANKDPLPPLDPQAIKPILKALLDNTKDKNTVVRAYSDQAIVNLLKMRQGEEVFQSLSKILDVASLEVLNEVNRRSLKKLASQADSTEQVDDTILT
Chain of UniProt P11413 (P11413 whole entry, looked up): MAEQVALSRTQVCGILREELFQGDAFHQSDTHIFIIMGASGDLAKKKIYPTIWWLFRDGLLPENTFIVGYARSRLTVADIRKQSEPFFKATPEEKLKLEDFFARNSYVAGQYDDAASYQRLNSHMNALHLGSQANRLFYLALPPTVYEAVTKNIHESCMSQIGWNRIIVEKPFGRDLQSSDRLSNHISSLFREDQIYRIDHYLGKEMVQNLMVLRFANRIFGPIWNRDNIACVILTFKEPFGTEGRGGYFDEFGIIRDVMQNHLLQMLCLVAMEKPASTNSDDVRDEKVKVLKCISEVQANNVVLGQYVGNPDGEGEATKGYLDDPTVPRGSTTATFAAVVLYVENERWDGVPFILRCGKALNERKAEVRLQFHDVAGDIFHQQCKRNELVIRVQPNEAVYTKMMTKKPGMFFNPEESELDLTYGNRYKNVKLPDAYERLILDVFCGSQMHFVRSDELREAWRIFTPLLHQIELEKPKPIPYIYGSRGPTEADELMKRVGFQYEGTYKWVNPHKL
Chain of UniProt Q01844 (Q01844 whole entry, looked up): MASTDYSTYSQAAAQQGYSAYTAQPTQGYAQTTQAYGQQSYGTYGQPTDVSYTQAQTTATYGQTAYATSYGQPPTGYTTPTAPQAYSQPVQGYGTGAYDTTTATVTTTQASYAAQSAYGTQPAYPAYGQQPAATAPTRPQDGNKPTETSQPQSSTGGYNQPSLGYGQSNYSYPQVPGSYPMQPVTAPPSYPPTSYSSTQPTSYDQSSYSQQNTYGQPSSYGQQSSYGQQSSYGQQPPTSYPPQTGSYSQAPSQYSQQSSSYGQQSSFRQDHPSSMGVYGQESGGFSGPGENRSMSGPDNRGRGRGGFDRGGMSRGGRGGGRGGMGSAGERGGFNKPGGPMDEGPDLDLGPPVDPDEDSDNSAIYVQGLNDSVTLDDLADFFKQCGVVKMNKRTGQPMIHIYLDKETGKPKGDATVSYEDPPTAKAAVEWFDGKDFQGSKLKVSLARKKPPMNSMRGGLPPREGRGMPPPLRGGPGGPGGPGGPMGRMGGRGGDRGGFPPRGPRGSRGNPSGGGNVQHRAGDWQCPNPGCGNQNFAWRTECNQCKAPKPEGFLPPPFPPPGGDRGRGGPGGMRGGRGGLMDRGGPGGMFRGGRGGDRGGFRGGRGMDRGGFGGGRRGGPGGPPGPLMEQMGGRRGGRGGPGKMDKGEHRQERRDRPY
Chain of UniProt Q96F86 (Q96F86 whole entry, looked up): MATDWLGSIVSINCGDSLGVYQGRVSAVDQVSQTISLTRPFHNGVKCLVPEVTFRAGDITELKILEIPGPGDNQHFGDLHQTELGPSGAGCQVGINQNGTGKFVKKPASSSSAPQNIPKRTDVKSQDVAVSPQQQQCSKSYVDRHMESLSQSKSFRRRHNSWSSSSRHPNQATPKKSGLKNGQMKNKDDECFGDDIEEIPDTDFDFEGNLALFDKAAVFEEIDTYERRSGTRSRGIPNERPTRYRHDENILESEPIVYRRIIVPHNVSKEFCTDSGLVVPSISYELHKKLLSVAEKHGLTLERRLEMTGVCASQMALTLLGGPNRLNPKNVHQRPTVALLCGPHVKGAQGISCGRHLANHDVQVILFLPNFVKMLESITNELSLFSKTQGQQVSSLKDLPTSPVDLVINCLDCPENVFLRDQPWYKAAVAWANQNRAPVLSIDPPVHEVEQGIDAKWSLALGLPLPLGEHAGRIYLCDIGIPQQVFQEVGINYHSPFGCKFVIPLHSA

Target | log2 fold change (alvocidib) | log2 fold change (Tubastatin A) | log2 fold change [1] | log2 fold change (defactinib) | log2 fold change [2] | log2 fold change (encorafenib) | log2 fold change [3] | log2 fold change (alisertib) | log2 fold change [4] | log2 fold change (gefitinib) | log2 fold change (lapatinib) | log2 fold change (pictilisib) | log2 fold change (crizotinib) | log2 fold change [5] | log2 fold change (duvelisib) | log2 fold change (gandotinib) | log2 fold change (tozasertib) | log2 fold change (doramapimod) | log2 fold change (bafetinib) | log2 fold change [6]
GART (UniProt P22102) | 0.021 | -0.073 | 0.002 | -0.024 | 0.021 | -0.027 | 0.08 | 0.008 | -0.004 | -0.017 | -0.008 | -0.024 | -0.017 | 0.062 | -0.014 | -0.052 | -0.004 | 0 | -0.001 | -0.026
G6PD isoform 2 (UniProt P11413) | 0.029 | -0.068 | 0.013 | 0.031 | 0.009 | -0.025 | 0.145 | 0.021 | -0.017 | -0.023 | 0.018 | -0.022 | -0.03 | 0.094 | -0.023 | -0.063 | -0.003 | -0.015 | 0.037 | -0.035
FLAD1 (UniProt Q8NFF5) | 0.035 | -0.214 | 0.039 | -0.008 | -0.013 | 0.031 | 0.137 | -0.025 | -0.013 | -0.042 | 0.007 | 0.002 | -0.024 | 0.021 | 0.05 | 0.044 | -0.052 | -0.02 | -0.052 | -0.05
EIF2AK1 (UniProt Q9BQI3) | 0.044 | -0.044 | 0.068 | -0.021 | -0.028 | -0.004 | 0.041 | -0.004 | 0.122 | 0.101 | 0.142 | -0.022 | -0.036 | -0.033 | 0.06 | -0.009 | -0.009 | 0.017 | -0.068 | 0.062
ESYT2 (UniProt H7BXI1) | 0.02 | 0.038 | -0.02 | 0.001 | -0.072 | 0.053 | -0.1 | -0.003 | 0.029 | -0.006 | -0.008 | 0.01 | -0.039 | 0.089 | 0.018 | -0.073 | 0.063 | 0.018 | -0.115 | 0.002
ERLIN1 (UniProt O75477) | 0.006 | -0.058 | -0.001 | -0.024 | -0.066 | 0.086 | -0.216 (active) | -0.007 | -0.028 | 0.035 | -0.041 | -0.01 | 0.032 | -0.094 | -0.011 | 0.033 | 0.019 | 0.048 | -0.027 | 0.03
EWSR1 isoform 5 (UniProt Q01844) | -0.002 | 0.101 | -0.017 | -0.011 | 0.021 | -0.022 | -0.036 | 0.049 | -0.005 | -0.003 | -0.008 | 0.021 | 0.048 | -0.07 | -0.047 | 0.061 | -0.016 | -0.025 | 0.031 | 0.009
FASTKD2 (UniProt Q9NYY8) | 0.014 | -0.065 | 0.016 | 0.056 | 0.036 | -0.016 | -0.004 | 0.021 | -0.033 | 0.021 | -0.028 | -0.001 | -0.032 | -0.067 | 0.026 | -0.049 | -0.013 | 0.028 | -0.028 | 0.05
EHD2 (UniProt Q9NZN4) | -0.012 | -0.051 | 0.055 | 0.032 | -0.037 | 0.001 | 0.246 | -0.015 | 0.071 | -0.04 | -0.047 | -0.052 | -0.033 | 0.004 | 0.026 | -0.117 | -0.004 | 0.02 | -0.063 | 0.017
EP300 (UniProt Q09472) | -0.098 | 0.035 | -0.026 | 0.066 | 0.006 | 0.031 | 0.105 | -0.121 | -0.056 | -0.054 | 0.062 | -0.078 | 0.047 | -0.101 | -0.037 | -0.047 | 0.065 | -0.016 | 0.044 | 0.089
GCN1 (UniProt Q92616) | 0.036 | -0.181 | 0.001 | 0.037 | -0.023 | 0.014 | 0.147 | 0.023 | 0.006 | -0.004 | -0.034 | -0.027 | -0.125 | -0.002 | 0.008 | -0.121 | 0.017 | 0.019 | -0.049 | 0.053
FAM118A (UniProt Q9NWS6) | 0.006 | -0.153 | 0.077 | -0.007 | 0.002 | -0.017 | 0.002 | 0.008 | 0.03 | 0.003 | 0.02 | -0.006 | -0.054 | -0.09 | 0.019 | 0.002 | -0.016 | -0.013 | -0.059 | 0.118
EED, A0A5F9ZI63 | -0.007 | -0.026 | 0.039 | 0.003 | 0.036 | 0.004 | 0.063 | -0.01 | 0.013 | -0.025 | 0.047 | -0.014 | -0.001 | -0.041 | -0.006 | 0.022 | -0.01 | 0.006 | 0.033 | 0.076
GGA2 (UniProt Q9UJY4) | 0.002 | -0.085 | 0.003 | -0.029 | -0.018 | 0.002 | 0.01 | 0.038 | 0.023 | -0.025 | -0.024 | -0.037 | -0.029 | 0.023 | -0.002 | -0.131 | 0.007 | -0.024 | -0.046 | -0.004
EDC3 (UniProt Q96F86) | -0.045 | -0.1 | 0.003 | 0.009 | 0.038 | 0.019 | -0.071 | 0.025 | -0.02 | -0.042 | -0.007 | -0.034 | -0.012 | -0.021 | 0.014 | 0.032 | -0.007 | 0.024 | -0.008 | -0.003
FTL (UniProt P02792) | 0.013 | 0.187 | -0.04 | 0.15 | -0.097 | 0.145 | -0.076 | 0.067 | 0.007 | -0.024 | -0.072 | -0.027 | -0.066 | -0.022 | -0.001 | 0.068 | 0.008 | -0.024 | -0.052 | -0.018
